Bioassay records from PubChem BioAssay.
p53ts 39C kill – cytotoxicity in p53ts cells at nonpermissive temperature; H1299-p53A138V viability at 39C, ATP luminescence, 24 h; Potency, µM (top dose mostly 46.1 µM), without a hit: at the top dose activity change, negative = cell killing, most hits filed as cytotoxic; 130,000 compounds, 1.5% hits; AID 902; also: % is scaled to controls: 0 for no effect and ±100 for the full control effect; nearly all actives have a fitted effect of over 55% in size
Peg3 imprint – genomic imprint erasure induction; mouse ES Peg3-LacZ reporter, beta-gal luminescence, 40 h; Potency, µM (top dose mostly 60.7 µM), for the others: at the top dose activity change, positive = activation, most hits filed as activators; 110,000 compounds, 0.02% hits
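Gelatin-coated wells received 300 freshly trypsinized female ES cells with a Peg3LacZ-Neo reporter on the maternal allele, then incubated 40 hours at 37C. BetaGlo was added for 5 minutes at room temperature before a single luminescence read.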
p53ts 32C kill – cytotoxicity in p53ts cells at permissive temperature; H1299-p53A138V at 32C, ATP luminescence viability, 24 h; Potency, µM (titrated, usually from 46.1 µM), inactives show at the highest dose activity change, negative = cytotoxicity, hits mostly cytotoxic; 130,000 compounds, 0.93% hits; AID 924;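 also: 0% = DMSO and -100% = full killing by reference compound; nearly all actives have a fitted effect of over 55% in size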
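Cells: H1299 p53ts (A138V), 600/well, pre-incubated 16–30 h at 37C. Cpd up to 46 uM, 24 h, 32C. Readout: ATPlite luminescence, 20 min RT. Normalization: DMSO vs tamoxifen 100 uM. AC50 by Hill equation.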
IkB signaling – IkB pathway inhibition in ABC-DLBCL cells; 110,000 compounds, 0.04% hits; ABC-DLBCL IkBa-CBG/CBR dual luciferase ratio, 4 h; response scale: scaled: untreated 0%, proteasome inhibitor 100%; Potency, µM (titrated, usually from 57.1 µM), for the others: top-dose IkBa stabilization activation; active = well fitted curve in the direction sought with a large enough effect in the signal ratio, not every such curve was filed as active; inconclusive = small, poorly fitted or top-dose-only effect, or a change in a side signal; the % refers to the signal ratio;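 also: the direction sought is a rising ratio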
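Luminescence ratio of IκBα-fused green versus native red beetle luciferase in OCI-Ly3 cells, 4 h post-doxycycline with compound; red signal alone, scaled from basal (0%) to zero light (-100%), flagged nonspecific or cytotoxic effects.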
Numbers without * were called inactive; ? = inconclusive; . = no result shown; [ ] = remark or other dose. In the library only some 1.8% were active in any assay of this set; here they are far more common. Unless noted, calls follow the shape of the dose curve; as a rule, active = well fitted curve in the direction sought with a large enough effect; inconclusive = small, poorly fitted or top-dose-only effect, or another doubt; inactive = no such curve, though single readings can be large; an effect the other way counts as inactive or inconclusive. Potency is read from the fitted curve at half-maximal effect.

SMILES	p53ts 39C kill	Peg3 imprint	p53ts 32C kill	IkB signaling
Clc1ccc(-c2nc(-c3ccccn3)no2)cc1Cl	7.94µM*	-65.5%	5.01µM*	?
O=S(=O)(NCCNC/C=C\c1ccc(Br)cc1)c1cccc2cnccc12	15.8µM*	.	?	-3.6%
COc1ccccc1C[C@@H](Cc1nc2ccccc2[nH]1)c1nc2ccccc2[nH]1	.	.	.	1.3%[11.4 µM]
COc1cccc(NC(=O)Cc2csc(COc3cccc(C)c3)n2)c1	?	16.1%[10.9 µM]	-7.9%	?
N#Cc1ccc(OC(=O)c2cc(-c3ccc4c(c3)OCCO4)on2)cc1	12.6µM*	-8.8%[10.9 µM]	?	2.6%
CCc1cc2c(nc1CC)CCN(CC/C(C)=N/O[C@@H](C)c1cn([C@H](CO)Cc3ccccc3)nn1)C2	8.7%[9.22 µM]	.	-10.4%[9.22 µM]	.
c1ccc2c(NC3CCNCC3)nc(-c3ccoc3)nc2c1	1.2%	25.9%	2.1%	-0.5%[11.4 µM]
Cc1cc(C)c(NC(=O)Cn2c(=O)n(Cc3ccc(C(=O)NCc4ccco4)cc3)c(=O)c3sccc32)c(C)c1	25.1µM*	8.2%[10.9 µM]	?	?
COc1ccc(CC(=O)Nc2cccc(-c3nnc(-c4ccc(C)cc4)o3)c2)cc1OC	-9.3%	-17.0%	?	?
COc1cccc(C(=O)NC2=NCCS2)c1	?	-71.0%	15.8µM*	-0.1%
Cc1ccc(N2C(=O)c3ccccc3C2O)nc1 (stereo not drawn)	5.01µM*	-92.9%	3.98µM*	?
Cc1ccc(-n2c(C)cc(C(=O)CSc3nncs3)c2C)cc1	?	-28.5%	12.6µM*	?
CCCCCSc1nc2sc3c(c2c(=O)n1-c1ccc(OC)cc1)CCN(C(C)=O)C3	12.6µM*	-21.1%[10.9 µM]	?	?
CCN1C=CC(=C2C(=O)c3ccccc3C2=O)C=C1	0.251µM*	-93.9%	0.251µM*	?
CCNc1nc(N)nc(Oc2ccc(OCC(=O)OC)nn2)n1	-15.4%	11.5%[10.9 µM]	-0.8%	0.5%
Cc1ccc(-n2nc3ccc(N)cc3n2)cc1	7.94µM*	-55.7%	7.94µM*	12.3%
CCOC(=O)c1sc(NC(=O)c2ccc(Cl)s2)cc1C	-23.3%	-26.5%	?	1.6%
C/C(=N\Nc1nc2ccccc2[nH]1)c1cc2ccccc2o1	12.6µM*	.	15.8µM*	.
COc1ccc(Nc2nc(N)c3cc(OC)c(OC)cc3n2)cc1	12.6µM*	-39.5%[10.9 µM]	?	?
Cc1ccc(S(=O)(=O)c2nc(-c3ccc(F)cc3)oc2N2CCN(c3ccccc3)CC2)cc1	13.7%	-4.2%[10.9 µM]	12.4%	0.0%
OC[C@@H]1O[C@H](O)[C@@H](Cl)[C@H](O)[C@@H]1O	5.7%	.	-7.7%	-4.6%
O=C(CSc1nc2ccccc2n1CC(=O)Nc1ccc(F)cc1F)Nc1ccc(F)cc1	-28.0%	-3.0%[10.9 µM]	0.2%	?
Cc1ccc(Cl)cc1N1CCN(CCCNC(=O)C2COc3ccccc3C2)CC1 (stereo not drawn)	?	-12.0%[10.9 µM]	-9.5%	2.6%
NC(=O)c1ncn([C@@H]2O[C@@H](CO)[C@@H](O)[C@H]2O)n1	.	.	.	8.1%
c1cn2c(NC3CCCC3)c(-c3ccc(N4CCOCC4)cc3)nc2cn1	15.8µM*	-8.7%	10µM*	0.1%
SMILES	p53ts 39C kill	Peg3 imprint	p53ts 32C kill	IkB signaling
O=C(NCCSCc1ccccc1Cl)C1CCN(S(=O)(=O)Cc2ccccc2)CC1	0.0%	-7.0%[10.9 µM]	-3.4%	-0.9%
COc1ccc(-c2nc3sc(CCNC(=O)Cc4ccc(F)cc4)c(C)n3n2)cc1	-22.9%	10.3%[10.9 µM]	0.7%	?
Cc1ccc(OCCSc2nc3ccc(NC(=O)COc4ccc(F)cc4)cc3s2)cc1	10µM*	-10.5%[10.9 µM]	-0.1%	-2.9%
CCc1ccc(C(=O)c2cn(CC(=O)Nc3ccc4c(c3)OCO4)c3ccc(Cl)cc3c2=O)cc1	12.6µM*	-20.9%[10.9 µM]	-28.2%	1.1%
CCN1CCN(CCC(=O)Nc2ccccc2OC)CC1	3.0%	-10.4%	-6.1%	0.8%
CCc1ccc(C(=O)c2cn(CC(=O)Nc3ccc4c(c3)OCO4)c3ccc(CC)cc3c2=O)cc1	12.6µM*	-26.9%[10.9 µM]	?	-0.1%
CCOC(=O)c1ccc(NC(=O)c2cc(=O)c3ccc(C)c(C)c3o2)cc1	20µM*	-11.7%[10.9 µM]	?	-2.0%
Cc1ccc(O)c(C(=O)CC(=O)c2cccc(F)c2)c1	-11.3%	-24.6%	-13.6%	-1.8%
